High-throughput results from PubChem.
A selection: hits, their analogues and other compounds. The true share with any hit is near 0.4%.
FMDV FLuc: FMDV antiviral activity by firefly signal. FMDV antiviral cell assay, firefly luciferase signal. Potency, µM (series often up to 57.5 µM), without a hit: top-dose activity change, negative = inhibition, usual class: inhibitors. 120,000 tested, 0.23% active; note: nearly all actives have a fitted effect of over 60% in size
FMDV Renilla: antivirals against foot and mouth disease virus replicon; FMDV replicon cells, Renilla luciferase signal; Potency, µM (doses to about 57.5 µM), inactives show at the top dose activity change, negative = inhibition, hits mostly inhibitors; 120,000 tested, 0.32% active; AID 1745857; note: nearly all actives have a fitted effect of over 55% in size
Starred values were filed as active, the others as inactive; [ ] = remark or other dose. Calls come from the whole dose curve. % is set by controls: 0 for no effect and ±100 for the full control effect; potency is the fitted concentration of half-maximal effect.

How did CC(C)N(Cc1ccccc1)C(=O)c1cc2ccc3cccnc3c2[nH]1 do in these assays?
FMDV FLuc: 25µM*; FMDV Renilla: 8.9µM*

Results for O=C(Nc1ccc(Br)cc1)c1ccc(F)c(S(=O)(=O)N2CCc3ccccc32)c1 ?
FMDV FLuc: 11µM*; FMDV Renilla: inconclusive

Results for CCOC(=O)C1CCCN(C(=O)c2cc3c(Cl)nc4ccccc4c3s2)C1 (stereo unspecified) ?
FMDV FLuc: 6.3µM*; FMDV Renilla: -17%

Results for COc1cc(C)ccc1Oc1ccc(NC(=O)c2ccc3c(c2)NC(=O)CS3)cn1 ?
FMDV FLuc: inconclusive; FMDV Renilla: 25µM*

Results for COc1ccc(C(=O)N2CCC(c3nc4ccccc4s3)CC2)cc1Cl ?
FMDV FLuc: 28µM*; FMDV Renilla: inconclusive

What do the screens show for `COc1ccc(CCNCc2ccc(Cl)cc2)cc1`?
FMDV FLuc: 2%; FMDV Renilla: 8.9µM*

How did COc1ccc(OC)c(NC(=O)CSc2nc(-c3ccccc3C)nc3cc(=O)[nH]n23)c1 do in these assays?
FMDV FLuc: -4%; FMDV Renilla: -3%

Results for O=C(CCc1ncc(-c2ccccc2Cl)o1)N1CCN(S(=O)(=O)c2ccc(F)cc2)CC1 ?
FMDV FLuc: -8%; FMDV Renilla: -14%

Results for COc1cc(OC)cc(C(NC(=O)c2cc(C(C)=O)c[nH]2)c2nccn2C)c1 (stereo unspecified) ?
FMDV FLuc: 4%; FMDV Renilla: 10%

Results for CC/C(=N\NC(=O)C1CC1c1ccccc1)c1ccc(C)cc1 (stereo unspecified) ?
FMDV FLuc: -2%; FMDV Renilla: 18%

What do the screens show for `COc1ccc(-c2nc(CNS(=O)(=O)c3ccc(F)cc3)cs2)cc1`?
FMDV FLuc: -5%; FMDV Renilla: -5%

How did CCc1c(C)sc(NC(=O)c2c(F)c(F)c(F)c(F)c2F)c1C#N do in these assays?
FMDV FLuc: -7%; FMDV Renilla: -8%

Results for CC(C)c1ccc(C(=O)Cn2cnc3c2c(=O)n(C)c(=O)n3C)c(C(C)C)c1 ?
FMDV FLuc: 10µM*; FMDV Renilla: 10µM*

How did CCN1CCC(NC(=O)c2cccs2)CC1 do in these assays?
FMDV FLuc: 5%; FMDV Renilla: -9%

Results for CC(C)(C)c1ccc2c(c1)OCCOCCOc1cc(C(C)(C)C)ccc1OCCOCCO2 ?
FMDV FLuc: 28µM*; FMDV Renilla: 18µM*

How did CC(C)(C)c1ccc2c(c1)OCCOCCOCCOc1cc(C(C)(C)C)ccc1OCCOCCOCCO2 do in these assays?
FMDV FLuc: inconclusive; FMDV Renilla: 28µM*

What do the screens show for `CC(=O)NCCc1ccccc1`?
FMDV FLuc: 19%; FMDV Renilla: 10%

Results for CCOc1ccc(C2C(C#N)=C(N)OC(C(C)(C)C)=C2C#N)cc1OCC (stereo unspecified) ?
FMDV FLuc: 12%; FMDV Renilla: 16%

How did CC1CCc2nc3ccc4ccccc4c3c(-c3ccc(O)cc3)c2C1 (stereo unspecified) do in these assays?
FMDV FLuc: 110%; FMDV Renilla: 0%

Results for O=S(=O)(Nc1cccc2cccnc12)c1ccc(F)cc1 ?
FMDV FLuc: inconclusive; FMDV Renilla: 22µM*

Results for COc1cc(/C=C(\C#N)c2nc3ccccc3[nH]2)ccc1OCc1ccc(F)cc1 ?
FMDV FLuc: 133%; FMDV Renilla: -7%

How did CCCCOc1ccc(C(=O)C(CCC(CNC(C)(C)C)C(=O)c2ccc(OCCCC)cc2)CNC(C)(C)C)cc1 (stereo unspecified) do in these assays?
FMDV FLuc: inconclusive; FMDV Renilla: 28µM*

What do the screens show for `Cn1c(=O)c2c(nc(NCCc3ccccc3)n2Cc2cccc(Br)c2)n(C)c1=O`?
FMDV FLuc: 40%; FMDV Renilla: -12%

How did Cc1ccc(CN2C3=NCCCN3c3ccccc32)cc1 do in these assays?
FMDV FLuc: 7%; FMDV Renilla: -8%

How did CCn1cc(C(=O)Cn2c(C)nc3ccccc32)c2ccccc21 do in these assays?
FMDV FLuc: inconclusive; FMDV Renilla: 8.9µM*

How did O=S(=O)(c1cccc(F)c1)N1CCC(Oc2ccc(-n3cnnn3)cc2)CC1 do in these assays?
FMDV FLuc: 22µM*; FMDV Renilla: inconclusive

Results for NS(=O)(=O)c1ccc(NC(=O)c2ccc3c(c2)CCN3S(=O)(=O)c2ccccc2)cc1 ?
FMDV FLuc: -9%; FMDV Renilla: 65%

What do the screens show for `COc1ccc(C(=O)NCCc2csc(-c3ccc(Cl)cc3)n2)cc1`?
FMDV FLuc: -16%; FMDV Renilla: -22%

What do the screens show for `COc1cccc(/C=C/C(=O)NCc2ccccc2)c1`?
FMDV FLuc: 149%; FMDV Renilla: -9%[1.06 µM]

Results for CCCCOC(=O)c1ccc(NC(=O)c2cc(=O)c3ccccc3o2)cc1 ?
FMDV FLuc: -19%; FMDV Renilla: -5%

What do the screens show for `Cc1ccccc1C(=O)Nc1sc2c(c1C(=O)N1CCN(C)CC1)CCCC2`?
FMDV FLuc: -6%; FMDV Renilla: 124%

What do the screens show for `Cn1c(=O)c2c(nc(Cl)n2CC(=O)c2ccc(C(C)(C)C)cc2)n(C)c1=O`?
FMDV FLuc: inconclusive; FMDV Renilla: 11µM*

How did CNC(=O)c1ccccc1OCc1coc(-c2ccccc2)n1 do in these assays?
FMDV FLuc: inconclusive; FMDV Renilla: 10µM*

Results for O=C(c1cc2c(Cl)nc3ccccc3c2s1)N1CCCCC1 ?
FMDV FLuc: 64%; FMDV Renilla: 5%

What do the screens show for `Cc1nc(-c2ccc(CNC(=O)c3nccnc3N)s2)cs1`?
FMDV FLuc: inconclusive; FMDV Renilla: 8.9µM*

What do the screens show for `COc1cc(/C=C2\NC(=O)NC2=O)c(Br)cc1OCC(=O)O`?
FMDV FLuc: -15%; FMDV Renilla: -8%

Results for COc1cc(OC)c(C(=O)/C=C/c2ccc(C#N)cc2)cc1Cl ?
FMDV FLuc: 49%; FMDV Renilla: 57%

How did COc1ccc(S(=O)(=O)Nc2cccc(-c3ccc(N4CCC(C)CC4)nn3)c2)c(OC)c1 do in these assays?
FMDV FLuc: 132%; FMDV Renilla: 211%

What do the screens show for `Cc1ccc(-c2cc(C(=O)Nc3ccc(C(N)=O)cc3)c3ccccc3n2)o1`?
FMDV FLuc: 125%; FMDV Renilla: 19%

Results for O=C(NC1CCCC1)c1ccc2c(c1)N(Cc1ccc(F)cc1)C(=O)c1ccccc1S2 ?
FMDV FLuc: -22%; FMDV Renilla: 18%

Results for COc1cccc(-c2nc(SC(C(C)=O)C(=O)N(C)C)c3c(=O)n(C)c(=O)n(C)c3n2)c1 (stereo unspecified) ?
FMDV FLuc: -9%; FMDV Renilla: -7%

How did Cc1nnsc1C(=O)Nc1ccc(S(=O)(=O)N2CCCCC2)cc1 do in these assays?
FMDV FLuc: -9%; FMDV Renilla: -3%

What do the screens show for `COC1C(O)CC(OC2C(O)CC(OC3C(O)CC(OC4CCC5(C)C(CCC6[C@@H]5CC(O)C5(C)C(C7=CC(=O)OC7)CCC65O)C4)OC3C)OC2C)OC1C` (stereo partly specified)?
FMDV FLuc: inconclusive; FMDV Renilla: 0.5µM*

Results for O=C(CCC1CCCC1)NCC(c1cccs1)N1CCCC1 (stereo unspecified) ?
FMDV FLuc: 20%; FMDV Renilla: -1%

How did CCN1CCN(c2ncnc3c2cnn3-c2cc(Cl)ccc2C)CC1 do in these assays?
FMDV FLuc: -11%; FMDV Renilla: -12%

Results for CCc1ccc2occ(CC(=O)Nc3ccc(C)c(C)c3)c2c1 ?
FMDV FLuc: 25µM*; FMDV Renilla: inconclusive

What do the screens show for `CC(=O)Nc1cccc(-c2nc3cc(Cl)cc(Cl)c3o2)c1`?
FMDV FLuc: 13%; FMDV Renilla: -9%

How did CC(=O)Nc1ccc(S(=O)(=O)N2CCCCCC2c2ccc(C)s2)cc1 (stereo unspecified) do in these assays?
FMDV FLuc: 9%; FMDV Renilla: 114%

Results for Cc1cccc(-n2nnnc2C2(N3CCCC3)CCCC2)c1 ?
FMDV FLuc: -4%; FMDV Renilla: 16%

Results for COc1ccc(CCNC(=O)c2cc(=O)c3ccccc3o2)cc1OC ?
FMDV FLuc: -21%; FMDV Renilla: -13%

What do the screens show for `COc1ccc(N/C=C/C(=O)c2ccc(C(C)C)cc2)cc1`?
FMDV FLuc: 113%; FMDV Renilla: 6%
